From the supplement of paper PMC8728848
Many of the other results were omitted from the sample, so the strongest signals are more common in it than they were.

What was measured:
Assay in all cases: glycan array binding signal (z-score within array); higher = stronger binding
Settings in all cases: glycan notation: IUPAC condensed, linker removed
Fuc(a1-2)Gal(b1-3)GalNAc = target: Fuc(a1-2)Gal(b1-3)GalNAc
In short: (§1)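 The binding signal is a Z-score computed within each array and averaged over linkers. Arrays of the same protein sequence at different concentrations or buffers were also averaged together. Data originate from 3228 arrays in the Consortium for Functional Glycomics database, kept only where the protein sequence was available.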

[1] = target: Fuc(a1-2)Gal(b1-3)GlcNAc(b1-3)[Fuc(a1-3)[Gal(b1-4)]GlcNAc(b1-6)]Gal(b1-4)Glc
In short: as §1

[2] = target: Fuc(a1-2)Gal(b1-3)[Fuc(a1-4)]GlcNAc(b1-2)Man(a1-3)[Fuc(a1-2)Gal(b1-3)[Fuc(a1-4)]GlcNAc(b1-2)Man(a1-6)]Man(b1-4)GlcNAc(b1-4)GlcNAc
In short: as §1

[3] = target: Fuc(a1-2)Gal(b1-3)[Fuc(a1-4)]GlcNAc(b1-3)[Gal(b1-4)GlcNAc(b1-6)]Gal(b1-4)Glc
In short: as §1

Fuc(a1-2)Gal(b1-4)Glc = target: Fuc(a1-2)Gal(b1-4)Glc
In short: as §1

[4] = target: Fuc(a1-2)Gal(b1-4)[Fuc(a1-3)]GlcNAc(b1-2)Man(a1-3)[Fuc(a1-2)Gal(b1-4)[Fuc(a1-3)]GlcNAc(b1-2)Man(a1-6)]Man(b1-4)GlcNAc(b1-4)GlcNAc
In short: as §1

[5] = target: Fuc(a1-2)[Gal(a1-3)]Gal(b1-4)GlcNAc
In short: as §1

[6] = target: Fuc(a1-2)[GalNAc(a1-3)]Gal(b1-3)GlcNAc(b1-2)Man(a1-3)[Fuc(a1-2)[GalNAc(a1-3)]Gal(b1-3)GlcNAc(b1-2)Man(a1-6)]Man(b1-4)GlcNAc(b1-4)GlcNAc
In short: as §1

[7] = target: Fuc(a1-2)[GalNAc(a1-3)]Gal(b1-4)GlcNAc(b1-3)Gal(b1-4)GlcNAc
In short: as §1

[8] = target: Fuc(a1-2)[GalNAc(a1-4)]Gal(b1-4)GlcNAc
In short: as §1

[9] = target: Fuc(a1-3)[Gal(b1-4)]GlcNAc(b1-3)GalNAc
In short: as §1

Gal(a1-3)Gal(b1-4)GlcNAc = target: Gal(a1-3)Gal(b1-4)GlcNAc
In short: as §1

[10] = target: Gal(a1-3)Gal(b1-4)[Fuc(a1-3)]GlcNAc(b1-2)Man(a1-3)[Gal(a1-3)Gal(b1-4)[Fuc(a1-3)]GlcNAc(b1-2)Man(a1-6)]Man(b1-4)GlcNAc(b1-4)GlcNAc
In short: as §1

Gal(a1-3)GalNAc = target: Gal(a1-3)GalNAc
In short: as §1

[11] = target: Gal(a1-4)Gal(b1-3)GlcNAc(b1-2)Man(a1-3)[Gal(a1-4)Gal(b1-3)GlcNAc(b1-2)Man(a1-6)]Man(b1-4)GlcNAc(b1-4)GlcNAc
In short: as §1

[12] = target: Gal(b1-3)GlcNAc(b1-2)Man(a1-3)[Gal(b1-3)GlcNAc(b1-2)Man(a1-6)]Man(b1-4)GlcNAc(b1-4)GlcNAc
In short: as §1

[13] = target: Gal(b1-3)GlcNAc(b1-3)Gal(b1-4)GlcNAc(b1-6)[Gal(b1-3)GlcNAc(b1-3)]Gal(b1-4)Glc
In short: as §1

[14] = target: Gal(b1-3)[Fuc(a1-4)]GlcNAc(b1-3)Gal(b1-4)GlcNAc
In short: as §1

Gal(b1-4)Glc6S = target: Gal(b1-4)Glc6S
In short: as §1

[15] = target: Gal(b1-4)GlcNAc(b1-3)Gal(b1-4)GlcNAc
In short: as §1

[16] = target: Gal(b1-4)GlcNAc(b1-3)[Gal(b1-4)GlcNAc(b1-6)]GalNAc
In short: as §1

[17] = target: GalNAc(b1-3)Gal(a1-6)Gal(b1-4)Glc
In short: as §1

[18] = target: GlcNAc(b1-2)Man(a1-3)[GlcNAc(b1-2)Man(a1-6)]Man(b1-4)GlcNAc(b1-4)GlcNAc
In short: as §1

GlcNAc(b1-3)Man = target: GlcNAc(b1-3)Man
In short: as §1

Kdn(a2-3)Gal(b1-4)Glc = target: Kdn(a2-3)Gal(b1-4)Glc
In short: as §1

[19] = target: Man(a1-2)Man(a1-3)[Man(a1-2)Man(a1-6)]Man
In short: as §1

Man(a1-3)[Man(a1-6)]Man = target: Man(a1-3)[Man(a1-6)]Man
In short: as §1

[20] = target: Neu5Ac(a2-3)Gal(b1-3)GalNAc(b1-4)[Neu5Ac(a2-3)]Gal(b1-4)Glc
In short: as §1

Neu5Ac(a2-3)Gal(b1-4)Glc = target: Neu5Ac(a2-3)Gal(b1-4)Glc
In short: as §1

[21] = target: Neu5Ac(a2-3)Gal(b1-4)GlcNAc(b1-3)Gal(b1-4)GlcNAc
In short: as §1

[22] = target: Neu5Ac(a2-3)Gal(b1-4)[Fuc(a1-3)]GlcNAc(b1-3)GalNAc
In short: as §1

[23] = target: Neu5Ac(a2-3)Gal(b1-4)[Fuc(a1-3)]GlcNAc(b1-6)[Gal(b1-3)]GalNAc
In short: as §1

[24] = target: Neu5Ac(a2-3)Gal(b1-4)[Fuc(a1-3)]GlcNAc(b1-6)[Neu5Ac(a2-3)Gal(b1-3)]GalNAc
In short: as §1

[25] = target: Neu5Ac(a2-3)GalNAc(b1-4)GlcNAc
In short: as §1

[26] = target: Neu5Ac(a2-3)[Neu5Ac(a2-6)]GalNAc
In short: as §1

[27] = target: Neu5Ac(a2-6)Gal(b1-4)GlcNAc
In short: as §1

[28] = target: Neu5Ac(a2-6)Gal(b1-4)GlcNAc(b1-3)Gal(b1-4)GlcNAc(b1-3)Gal(b1-4)GlcNAc
In short: as §1

[29] = target: Neu5Ac(a2-8)Neu5Ac(a2-3)[GalNAc(b1-4)]Gal(b1-4)Glc
In short: as §1

[30] = target: Neu5Ac9Ac(a2-6)Gal(b1-4)GlcNAc
In short: as §1

[31] = target: Neu5Gc(a2-6)Gal(b1-4)GlcNAc
In short: as §1

B1: SAG3 (Toxoplasma gondii), Q9BJ39 (protein)
chain: MQLWRRRAAGPASLGRQSLPLGCFFAAFGLCVLSAILGTGERGLFVAAGNSRRKITYFGTLTQKAPNWYRCSSTRAKEEVVGHVTLNKEHPDMTIECVDDGLGGEFLPLEGARSSYPRVCHIDAKDQDDCERNRGFLTDYIPGAKQYWYKIEKVEQNGEQSVLYKFTVPWILLPPAKQRYKVGCRYPNHEYCFVEVTVEPTPPMVEGKRVTCGYSESGPVNLEVDLSKNANFIEIRCGEQHHPQPSTYTLQYCSGDSVDPQKCSPQSLTNIFYDYSSSWWKGKLNGPDGATLTIPPGGFPEEDKSFLVGCSLTVDGPPFCNVKVRVAGNPRKWERGGGGHPGSGGLQPGTDGETQAGTGSSAGASSRMASVALAFLLGLLVHVAA
glycan array binding signal (z-score) (Fuc(a1-2)Gal(b1-3)GalNAc): -0.359
glycan array binding signal (z-score) [1]: 0.235
glycan array binding signal (z-score) [2]: 6.32
glycan array binding signal (z-score) [3]: 0.4
glycan array binding signal (z-score) (Fuc(a1-2)Gal(b1-4)Glc): -0.397
glycan array binding signal (z-score) [4]: 2.31
glycan array binding signal (z-score) [5]: 0.112
glycan array binding signal (z-score) [6]: -0.473
glycan array binding signal (z-score) [7]: -0.084
glycan array binding signal (z-score) [8]: -0.046
glycan array binding signal (z-score) [9]: 2.86
glycan array binding signal (z-score) (Gal(a1-3)Gal(b1-4)GlcNAc): -0.223
glycan array binding signal (z-score) [10]: 4.74
glycan array binding signal (z-score) (Gal(a1-3)GalNAc): -0.176
glycan array binding signal (z-score) [11]: -0.051
glycan array binding signal (z-score) [12]: 0.157
glycan array binding signal (z-score) [13]: 0.551
glycan array binding signal (z-score) [14]: -0.077
glycan array binding signal (z-score) (Gal(b1-4)Glc6S): -0.304
glycan array binding signal (z-score) [15]: 0.013
glycan array binding signal (z-score) [16]: -0.475
glycan array binding signal (z-score) [17]: -0.162
glycan array binding signal (z-score) [18]: -0.352
glycan array binding signal (z-score) (GlcNAc(b1-3)Man): 0.13
glycan array binding signal (z-score) (Kdn(a2-3)Gal(b1-4)Glc): 0.107
glycan array binding signal (z-score) [19]: -0.088
glycan array binding signal (z-score) (Man(a1-3)[Man(a1-6)]Man): 0.34
glycan array binding signal (z-score) [20]: -0.184
glycan array binding signal (z-score) (Neu5Ac(a2-3)Gal(b1-4)Glc): -0.168
glycan array binding signal (z-score) [21]: -0.053
glycan array binding signal (z-score) [22]: 16
glycan array binding signal (z-score) [23]: 3.05
glycan array binding signal (z-score) [24]: 2.02
glycan array binding signal (z-score) [25]: -0.469
glycan array binding signal (z-score) [26]: -0.226
glycan array binding signal (z-score) [27]: -0.372
glycan array binding signal (z-score) [28]: -0.049
glycan array binding signal (z-score) [29]: 2.27
glycan array binding signal (z-score) [30]: 0.292
glycan array binding signal (z-score) [31]: -0.387
